The target in assay [1] is Serine/threonine-protein kinase 26 (Homo sapiens) (UniProt Q9P289). The conditions noted are these: at 1 µM.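 Also: mean inhibition of MST4 kinase activity, reported from the GSK PKIS inhibitor-set screening panel.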
In assay [2] the target is Serine/threonine-protein kinase PAK 1 (Homo sapiens) (UniProt Q13153). The conditions noted are these: at 0.1 µM.
For assay [3] the target is unchanged. The conditions noted are these: at 1 µM.
In assay [4] the target is Serine/threonine-protein kinase PAK 2 (Homo sapiens) (UniProt Q13177). The conditions noted are these: at 0.1 µM.
Sequence of Serine/threonine-protein kinase PAK 2 (Homo sapiens) (Q13177 whole entry): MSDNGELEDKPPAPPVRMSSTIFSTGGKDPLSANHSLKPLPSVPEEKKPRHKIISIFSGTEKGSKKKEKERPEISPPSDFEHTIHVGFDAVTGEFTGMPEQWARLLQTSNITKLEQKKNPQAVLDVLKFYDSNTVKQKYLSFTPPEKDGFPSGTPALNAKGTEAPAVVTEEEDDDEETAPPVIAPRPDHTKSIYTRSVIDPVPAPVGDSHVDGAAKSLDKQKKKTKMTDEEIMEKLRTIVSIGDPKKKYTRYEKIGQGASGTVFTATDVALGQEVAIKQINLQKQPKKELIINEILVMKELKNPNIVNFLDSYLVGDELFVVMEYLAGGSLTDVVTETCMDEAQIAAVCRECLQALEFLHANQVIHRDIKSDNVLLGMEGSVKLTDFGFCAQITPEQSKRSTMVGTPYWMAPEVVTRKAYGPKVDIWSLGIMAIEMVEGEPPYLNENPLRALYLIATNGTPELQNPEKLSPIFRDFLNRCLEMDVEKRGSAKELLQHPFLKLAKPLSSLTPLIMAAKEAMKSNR
For assay [5] the target is unchanged. Conditions: at 1 µM.
In assay [6] the target is Serine/threonine-protein kinase PAK 3 (Homo sapiens) (UniProt O75914). The conditions noted are these: at 0.1 µM.
Sequence of Serine/threonine-protein kinase PAK 3 (Homo sapiens) (O75914 whole entry, looked up): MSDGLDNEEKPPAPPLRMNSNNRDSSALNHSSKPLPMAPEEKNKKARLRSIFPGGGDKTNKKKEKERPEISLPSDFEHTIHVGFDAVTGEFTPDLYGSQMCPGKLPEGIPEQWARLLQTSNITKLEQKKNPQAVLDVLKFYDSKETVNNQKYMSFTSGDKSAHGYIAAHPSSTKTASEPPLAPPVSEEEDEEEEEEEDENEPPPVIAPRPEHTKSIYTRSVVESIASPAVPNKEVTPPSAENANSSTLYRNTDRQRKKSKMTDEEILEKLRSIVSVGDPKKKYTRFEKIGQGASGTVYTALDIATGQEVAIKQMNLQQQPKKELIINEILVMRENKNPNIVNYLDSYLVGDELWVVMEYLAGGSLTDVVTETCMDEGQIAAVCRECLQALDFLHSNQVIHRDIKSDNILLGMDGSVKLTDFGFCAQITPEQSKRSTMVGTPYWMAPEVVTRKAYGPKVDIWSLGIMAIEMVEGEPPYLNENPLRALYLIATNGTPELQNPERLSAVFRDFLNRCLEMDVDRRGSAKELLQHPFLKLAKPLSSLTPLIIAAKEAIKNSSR
The target is the same in assay [7]. The conditions noted are these: at 1 µM.
For assay [8], the target named is Serine/threonine-protein kinase PAK 5 (Homo sapiens) (UniProt Q9P286). Conditions: at 0.1 µM.
Sequence of Serine/threonine-protein kinase PAK 5 (Homo sapiens) (Q9P286 whole entry, looked up): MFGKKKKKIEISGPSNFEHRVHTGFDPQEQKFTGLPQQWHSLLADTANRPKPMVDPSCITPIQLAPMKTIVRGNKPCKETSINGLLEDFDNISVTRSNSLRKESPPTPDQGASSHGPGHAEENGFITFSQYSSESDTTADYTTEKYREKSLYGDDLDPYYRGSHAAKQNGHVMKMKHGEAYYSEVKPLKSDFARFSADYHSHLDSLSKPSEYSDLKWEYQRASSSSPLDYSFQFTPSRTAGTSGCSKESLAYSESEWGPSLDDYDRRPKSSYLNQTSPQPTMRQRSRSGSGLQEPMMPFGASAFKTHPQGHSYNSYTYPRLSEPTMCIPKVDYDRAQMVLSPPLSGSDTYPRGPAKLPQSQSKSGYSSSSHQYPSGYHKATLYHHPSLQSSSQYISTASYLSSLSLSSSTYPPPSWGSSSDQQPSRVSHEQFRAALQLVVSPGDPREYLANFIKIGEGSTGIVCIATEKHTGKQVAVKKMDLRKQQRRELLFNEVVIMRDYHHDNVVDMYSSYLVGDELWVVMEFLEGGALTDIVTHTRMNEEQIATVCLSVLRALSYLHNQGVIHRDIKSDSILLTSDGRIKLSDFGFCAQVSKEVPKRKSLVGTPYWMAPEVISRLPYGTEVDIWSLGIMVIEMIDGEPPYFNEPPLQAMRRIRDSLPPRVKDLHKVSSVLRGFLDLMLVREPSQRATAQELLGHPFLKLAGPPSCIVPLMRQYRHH
Assay [9] shares this target. The conditions noted are these: at 1 µM.
For assay [10], the target named is Serine/threonine-protein kinase PAK 6 (Homo sapiens) (UniProt Q9NQU5). The conditions noted are these: at 0.1 µM.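 Also: mean PAK6 inhibition reported from the GSK PKIS screen.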
Sequence of Serine/threonine-protein kinase PAK 6 (Homo sapiens) (Q9NQU5 whole entry, looked up): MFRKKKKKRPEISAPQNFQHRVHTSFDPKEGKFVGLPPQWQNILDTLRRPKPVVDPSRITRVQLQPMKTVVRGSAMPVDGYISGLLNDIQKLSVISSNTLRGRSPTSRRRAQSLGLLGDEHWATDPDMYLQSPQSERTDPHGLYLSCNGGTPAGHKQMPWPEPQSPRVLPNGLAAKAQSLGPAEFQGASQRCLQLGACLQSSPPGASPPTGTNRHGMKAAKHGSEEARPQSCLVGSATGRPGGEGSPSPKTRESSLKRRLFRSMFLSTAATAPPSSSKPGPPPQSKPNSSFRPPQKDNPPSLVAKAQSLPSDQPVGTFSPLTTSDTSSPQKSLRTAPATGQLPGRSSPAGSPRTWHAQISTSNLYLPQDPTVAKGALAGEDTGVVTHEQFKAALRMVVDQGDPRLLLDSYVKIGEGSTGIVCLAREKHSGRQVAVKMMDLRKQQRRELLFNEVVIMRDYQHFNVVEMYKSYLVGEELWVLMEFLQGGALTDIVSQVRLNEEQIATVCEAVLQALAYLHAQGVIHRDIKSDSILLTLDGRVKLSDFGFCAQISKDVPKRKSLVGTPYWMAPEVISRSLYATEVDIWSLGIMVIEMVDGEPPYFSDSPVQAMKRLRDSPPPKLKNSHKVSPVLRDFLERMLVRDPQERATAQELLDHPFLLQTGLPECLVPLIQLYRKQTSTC

Where “and” joins values, the source holds several entries; their conditions need not be identical. Identical values can stand only once.

Sequence of Serine/threonine-protein kinase PAK 1 (Homo sapiens) (Q13153 whole entry): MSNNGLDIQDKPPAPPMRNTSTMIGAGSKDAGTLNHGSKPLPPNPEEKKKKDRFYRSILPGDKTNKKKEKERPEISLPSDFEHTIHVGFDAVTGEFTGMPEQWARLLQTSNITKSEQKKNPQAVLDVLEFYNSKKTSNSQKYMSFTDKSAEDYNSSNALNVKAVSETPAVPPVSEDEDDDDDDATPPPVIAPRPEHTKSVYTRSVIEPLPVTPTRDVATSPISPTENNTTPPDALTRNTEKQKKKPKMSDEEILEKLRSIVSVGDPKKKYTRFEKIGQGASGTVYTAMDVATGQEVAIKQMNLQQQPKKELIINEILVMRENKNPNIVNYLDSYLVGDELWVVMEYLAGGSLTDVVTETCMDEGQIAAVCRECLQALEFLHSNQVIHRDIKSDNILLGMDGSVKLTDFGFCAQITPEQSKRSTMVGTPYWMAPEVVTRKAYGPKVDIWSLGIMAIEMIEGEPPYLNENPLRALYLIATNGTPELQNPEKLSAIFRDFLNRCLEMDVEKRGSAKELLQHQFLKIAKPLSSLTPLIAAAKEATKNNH
Sequence of Serine/threonine-protein kinase 26 (Homo sapiens) (Q9P289 2-416 limits assumed): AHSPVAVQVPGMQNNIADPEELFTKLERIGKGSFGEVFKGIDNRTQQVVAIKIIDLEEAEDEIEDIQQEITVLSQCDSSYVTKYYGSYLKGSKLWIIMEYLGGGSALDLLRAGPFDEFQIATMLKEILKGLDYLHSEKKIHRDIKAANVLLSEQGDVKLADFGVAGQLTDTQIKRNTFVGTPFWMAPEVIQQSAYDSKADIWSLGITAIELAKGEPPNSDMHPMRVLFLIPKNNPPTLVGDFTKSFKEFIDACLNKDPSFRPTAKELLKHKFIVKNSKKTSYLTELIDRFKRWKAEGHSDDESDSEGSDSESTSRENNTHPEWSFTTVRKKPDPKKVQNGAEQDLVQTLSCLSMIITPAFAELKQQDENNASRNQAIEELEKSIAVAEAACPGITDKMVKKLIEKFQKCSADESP

On to `Nc1nonc1-c1nc2cnccc2n1C1CC1`, for which the inhibition (as a rule, the drop in the measured response relative to a control, in per cent) in assay [1] was -0.64% and -0.44%; in assay [2] it was 6.95% and 4.45%; in assay [3], 7.1% and 6.44%; in assay [4], 3.23% and 1.09%; in [5], 2.18% and 0.82%; in [6], 4.18% and 2.78%. The inhibition was 5.29% and 3.12% in assay [7]; 0.47% and 4.24% in [8]; 1.66% and 0.23% in assay [9]; 7.48% and 3.54% in assay [10].
Consider `COc1cc(N2CCN(C(C)C)CC2)ccc1Nc1nc(Nc2cccc(F)c2C(=O)O)c2cc[nH]c2n1`, for which the inhibition in assay [1] was 2.17%; in assay [2] it was 6.19%; in assay [3], 5.79%; in assay [4] it was 1.31%; in [5] it was 2.49%; in assay [6], 4.37%. Besides, the inhibition in assay [7] came out at 4.9%; in assay [8], 3.7%; in assay [9], 4.16%; in assay [10], 0.22%.
Turning to `O=C(O[C@H]1CN[C@H](C#Cc2cc3ncnc(Nc4ccc5c(cnn5Cc5ccccc5)c4)c3s2)C1)N1CCOCC1`, the inhibition in assay [1] was 2.02%; in [2], 2.28%; in assay [3], 0.73%; in assay [4] it was -1.9%; in [5] it was -1.35%; in [6], -0.09%. Besides, the inhibition in assay [7] was 0.69%; in assay [8], -0.12%; in assay [9] it was -1.71%; in [10], 3.43%.
`COC(=O)Nc1nc2ccc(Oc3ccc(NC(=O)Nc4cc(C(F)(F)F)ccc4F)cc3)cc2s1`: the inhibition in assay [1] was 1.71%; in [2], -2.89%; in assay [3], 1.52%; in [4], -1.5%; in assay [5], -0.42%; in [6], -1.09%. Further, the inhibition in [7] was 0.28%; in [8], 0.53%; in [9], -1.37%; in assay [10], 2.82%.
As to `O=C(Nc1n[nH]c2nnc(-c3cccnc3)cc12)C1CC1`, the inhibition is 1.72% in assay [1]; -0.56% in assay [2]; 2.67% in [3]; -0.8% in assay [4]; -0.23% in assay [5]; -0.23% in [6]. The inhibition was 0.64% in assay [7], -4.39% in [8], -1.42% in assay [9] and -7.92% in assay [10].
For `Cc1c2ccc(N(C)c3ccnc(Nc4cccc(S(N)(=O)=O)c4)n3)cc2nn1C`, the inhibition in assay [1] is -1.81%; in assay [2], 7.49%; in [3], 5.47%; in [4], 3.47%; in assay [5], 3.15%; in assay [6], 4.74%. For the same molecule, the inhibition was 7.28% in assay [7], 1.63% in assay [8], -1.02% in assay [9] and 2.18% in [10].
On to `N#Cc1ccc2c(-c3ccnc(NC4CC4)n3)c(-c3ccc(F)cc3)nn2c1`, for which the inhibition in assay [1] was -1.31%; in assay [2], -1.35%; in assay [3], 7.43%; in assay [4], 0.74%; in [5], 0.16%; in assay [6], 1.37%. The inhibition in [7] was 2.53%; in assay [8] it was 1.73%; in assay [9] it was 3.22%; in assay [10], -5.39%.
As for `CS(=O)(=O)CCNCc1ccc(-c2ccc3ncnc(Nc4ccc(OCc5cccc(C(F)(F)F)c5)cc4)c3c2)o1`, the inhibition in assay [1] was determined as 0.42%; in [2], 8.38%; in [3], 7.33%; in [4], 1.38%; in [5] it was 3.12%; in assay [6] it was 5.6%. Also, the inhibition was 9.88% in [7], 4.72% in assay [8], 5.29% in [9] and -8.96% in [10].
For the molecule `c1cnn2ncc(-c3ccnc(NCCCN4CCOCC4)n3)c2c1`, the inhibition in assay [1] was -2.39%; in [2], 6.37%; in assay [3], 4.03%; in [4], 1.39%; in assay [5] it was 0.34%; in assay [6] it was 3.11%. Also, the inhibition was 3.78% in assay [7], 2.65% in assay [8], 1.01% in assay [9] and -0.41% in assay [10].
`Fc1cccc(COc2ccc(Nc3ncncc3C#Cc3ccccc3)cc2Cl)c1`: the inhibition in [1] stood at 0.47%; in assay [2], 4.22%; in assay [3], 6.2%; in assay [4] it was 1.86%; in [5], 2.71%; in assay [6] it was 4.76%. For the same molecule, the inhibition in [7] worked out at 5.44%; in [8], 1.61%; in assay [9], 0.61%; in assay [10], 1.93%.
Consider `NC(=O)c1ccc2c(-c3ccnc(NCCCO)n3)c(-c3ccc(F)cc3)nn2c1`, for which the inhibition is -2.28% in assay [1]; 7.12% in [2]; 6.41% in assay [3]; 2.25% in assay [4]; 2.24% in assay [5]; 4.61% in assay [6]. Moreover, the inhibition is 4.88% in assay [7], 0.64% in [8], -4.27% in assay [9] and 5.26% in assay [10].
As to `CN1CCN(Cc2ccc(-c3cc4ncnc(Nc5ccc(OCc6cccc(F)c6)c(Cl)c5)c4s3)o2)CC1`, the inhibition in assay [1] is -2.57% and -0.01%; in assay [2], 6.52% and 11.3%; in assay [3], 6.39% and 9.31%; in [4], 0.62% and 1.36%; in assay [5], 1.83% and 3.59%; in [6], 3.14% and 6.57%. Further, the inhibition in assay [7] was 5.4% and 6.56%; in assay [8], 2.6%; in assay [9] it was 5.21%; in assay [10] it was -1.82%.
For `FC(F)(F)CNc1nccc(-c2cnn3ncccc23)n1`, the inhibition is -0.52% in assay [1]; 0.97% in assay [2]; 6.19% in assay [3]; 0.24% in assay [4]; -0.87% in assay [5]; 4.27% in [6]. For the same molecule, the inhibition in [7] is 3.14%; in [8] it was 1.55%; in [9] it was 1.35%; in assay [10], -2.63%.
With `c1ccc(-c2n[nH]cc2-c2ccnc(-c3ccc(OCCn4ccnc4)cc3)c2)nc1`, the inhibition in assay [1] was 3.16%; in [2], 1.76%; in [3], 3.78%; in assay [4], -0.68%; in assay [5] it was 0.37%; in [6] it was -0.22%. In addition, the inhibition in [7] is -2.41%; in [8] it was -0.74%; in [9], 4.05%; in assay [10], -3.76%.
As to `Cc1nnc(-c2cccc(-c3ccc(C(=O)NCC4CC4)cc3)c2)o1`, the inhibition turned out to be 0.39% in assay [1]; 9.41% in assay [2]; 10.5% in assay [3]; 2.54% in assay [4]; 3.86% in assay [5]; 7.07% in [6]. Also, the inhibition turned out to be 5.35% in [7], 4.12% in assay [8], 2.3% in assay [9] and 4.58% in assay [10].
With `COc1cccc(-n2ncc3c(N/N=C/c4ccc(C(=O)NCCN(C)C)cc4)ncnc32)c1`, the inhibition was 0.63% in assay [1]; 7.17% in assay [2]; 5.32% in [3]; 1.01% in assay [4]; 1.56% in assay [5]; 2.69% in assay [6]. Also, the inhibition in [7] amounted to 3.69%; in [8], 12.8%; in [9], 7.55%; in assay [10] it was 1.68%.

These data come from ChEMBL document CHEMBL1961873, “Compounds: GSK PKIS; Assays: Nanosyn kinase panel” (2012).
